Consider one molecule from ChEMBL document CHEMBL2218924, “A broad activity screen in support of a chemogenomic map for kinase signalling research and drug discovery” (Biochem J, 2013).

Test [1] deals with T1, Ephrin type-A receptor 3 (Homo sapiens) (UniProt P29320).
T1 sequence (whole entry): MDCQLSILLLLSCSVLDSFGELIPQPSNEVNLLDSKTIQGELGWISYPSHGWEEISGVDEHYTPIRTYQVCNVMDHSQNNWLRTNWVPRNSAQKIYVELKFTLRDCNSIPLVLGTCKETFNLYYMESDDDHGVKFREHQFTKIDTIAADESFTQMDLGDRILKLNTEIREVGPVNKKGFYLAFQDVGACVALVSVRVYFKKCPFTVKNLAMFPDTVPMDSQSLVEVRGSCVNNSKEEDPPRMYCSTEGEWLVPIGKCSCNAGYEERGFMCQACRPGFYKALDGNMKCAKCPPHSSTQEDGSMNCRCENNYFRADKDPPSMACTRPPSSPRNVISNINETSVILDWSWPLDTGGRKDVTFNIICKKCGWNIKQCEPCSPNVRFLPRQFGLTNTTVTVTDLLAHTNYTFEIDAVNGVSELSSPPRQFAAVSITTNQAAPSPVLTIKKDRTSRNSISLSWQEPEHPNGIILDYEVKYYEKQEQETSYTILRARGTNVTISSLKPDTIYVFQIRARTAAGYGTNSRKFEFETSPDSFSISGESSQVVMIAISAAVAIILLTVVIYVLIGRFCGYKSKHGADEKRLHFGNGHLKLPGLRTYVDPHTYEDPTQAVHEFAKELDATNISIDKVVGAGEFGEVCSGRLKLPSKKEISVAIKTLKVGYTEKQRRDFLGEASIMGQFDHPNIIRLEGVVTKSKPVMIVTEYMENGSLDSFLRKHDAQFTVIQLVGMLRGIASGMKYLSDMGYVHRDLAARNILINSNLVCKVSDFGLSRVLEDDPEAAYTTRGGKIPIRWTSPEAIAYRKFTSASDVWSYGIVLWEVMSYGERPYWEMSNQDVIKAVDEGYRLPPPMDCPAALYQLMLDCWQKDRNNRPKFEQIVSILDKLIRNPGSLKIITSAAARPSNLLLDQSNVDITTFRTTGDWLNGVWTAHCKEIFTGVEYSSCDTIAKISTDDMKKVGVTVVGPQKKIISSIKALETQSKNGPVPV
As to conditions: at 10 µM.

Test [2] addresses Ephrin type-A receptor 4 (Homo sapiens) (UniProt P54764). The conditions noted are these: at 1 µM.
Test [3] shares this target. As to conditions: at 10 µM.
The target of test [4] is Ephrin type-A receptor 5 (Homo sapiens) (UniProt P54756). The conditions noted are these: at 1 µM.
Test [5] has the same target. The conditions noted are these: at 10 µM.
The target of test [6] is Ephrin type-A receptor 7 (Homo sapiens) (UniProt Q15375). The conditions noted are these: at 1 µM.
The target is the same in test [7]. As to conditions: at 10 µM.
The target of test [8] is T2, Ephrin type-A receptor 8 (Homo sapiens) (UniProt P29322).
T2 sequence (whole entry): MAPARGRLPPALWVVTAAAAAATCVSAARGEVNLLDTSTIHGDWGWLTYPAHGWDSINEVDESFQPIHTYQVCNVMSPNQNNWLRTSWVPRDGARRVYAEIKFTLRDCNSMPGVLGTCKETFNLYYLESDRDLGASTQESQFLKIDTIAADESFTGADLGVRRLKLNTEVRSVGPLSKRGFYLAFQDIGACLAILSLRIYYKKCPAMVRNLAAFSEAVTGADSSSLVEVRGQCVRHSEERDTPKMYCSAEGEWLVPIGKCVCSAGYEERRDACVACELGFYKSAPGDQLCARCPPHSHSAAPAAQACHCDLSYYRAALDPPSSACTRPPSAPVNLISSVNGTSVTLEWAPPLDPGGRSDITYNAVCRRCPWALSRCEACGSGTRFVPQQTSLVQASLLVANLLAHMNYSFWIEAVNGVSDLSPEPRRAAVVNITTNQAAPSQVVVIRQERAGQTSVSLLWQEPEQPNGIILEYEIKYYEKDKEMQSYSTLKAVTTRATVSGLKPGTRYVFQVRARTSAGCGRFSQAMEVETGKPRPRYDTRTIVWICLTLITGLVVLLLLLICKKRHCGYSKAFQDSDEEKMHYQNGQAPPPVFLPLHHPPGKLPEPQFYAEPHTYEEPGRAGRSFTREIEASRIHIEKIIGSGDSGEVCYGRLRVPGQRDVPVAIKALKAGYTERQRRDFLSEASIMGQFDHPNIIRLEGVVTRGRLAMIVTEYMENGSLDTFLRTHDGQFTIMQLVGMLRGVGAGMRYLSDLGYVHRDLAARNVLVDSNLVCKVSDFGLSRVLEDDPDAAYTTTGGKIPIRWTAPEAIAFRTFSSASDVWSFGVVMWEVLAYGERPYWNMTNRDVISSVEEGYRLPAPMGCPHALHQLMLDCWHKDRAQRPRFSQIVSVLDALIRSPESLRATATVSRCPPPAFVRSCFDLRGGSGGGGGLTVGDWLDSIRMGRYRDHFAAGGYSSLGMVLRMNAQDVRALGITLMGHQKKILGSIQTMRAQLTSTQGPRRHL
The conditions noted are these: at 1 µM.

For test [9], the target named is T2, Ephrin type-A receptor 8 (Homo sapiens). The conditions noted are these: at 10 µM.
Test [10] has as its target T3, Ephrin type-B receptor 1 (Homo sapiens) (UniProt P54762).
T3 sequence (whole entry): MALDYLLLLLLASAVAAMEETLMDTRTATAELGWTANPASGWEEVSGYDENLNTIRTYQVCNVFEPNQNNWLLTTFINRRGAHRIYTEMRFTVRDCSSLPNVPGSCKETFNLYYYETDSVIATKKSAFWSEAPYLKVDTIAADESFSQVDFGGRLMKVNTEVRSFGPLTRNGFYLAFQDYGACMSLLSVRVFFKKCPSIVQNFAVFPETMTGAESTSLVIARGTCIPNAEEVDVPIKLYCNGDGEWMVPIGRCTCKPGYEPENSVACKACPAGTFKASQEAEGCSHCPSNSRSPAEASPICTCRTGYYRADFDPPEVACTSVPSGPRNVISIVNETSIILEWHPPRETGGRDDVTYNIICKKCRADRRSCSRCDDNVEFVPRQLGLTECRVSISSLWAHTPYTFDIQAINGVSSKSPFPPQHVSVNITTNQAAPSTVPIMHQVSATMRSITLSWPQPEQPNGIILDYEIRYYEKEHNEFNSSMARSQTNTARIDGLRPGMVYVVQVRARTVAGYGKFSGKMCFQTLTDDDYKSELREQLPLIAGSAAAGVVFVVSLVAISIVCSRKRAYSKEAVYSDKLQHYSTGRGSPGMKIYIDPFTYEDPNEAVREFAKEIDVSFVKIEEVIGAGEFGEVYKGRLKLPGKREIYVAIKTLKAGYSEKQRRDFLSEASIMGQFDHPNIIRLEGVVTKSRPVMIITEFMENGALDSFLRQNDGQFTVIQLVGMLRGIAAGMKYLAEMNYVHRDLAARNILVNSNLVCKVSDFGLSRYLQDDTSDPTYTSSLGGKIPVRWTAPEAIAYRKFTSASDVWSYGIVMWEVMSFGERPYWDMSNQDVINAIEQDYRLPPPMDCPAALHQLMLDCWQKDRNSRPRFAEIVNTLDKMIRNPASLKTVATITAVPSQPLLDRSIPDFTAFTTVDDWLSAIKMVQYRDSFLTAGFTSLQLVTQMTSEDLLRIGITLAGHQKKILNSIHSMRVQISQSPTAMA
As to conditions: at 1 µM.

SMILES strings stand for the structures.

Ephrin type-A receptor 7 (Homo sapiens), sequence (Q15375 28-998 limits assumed): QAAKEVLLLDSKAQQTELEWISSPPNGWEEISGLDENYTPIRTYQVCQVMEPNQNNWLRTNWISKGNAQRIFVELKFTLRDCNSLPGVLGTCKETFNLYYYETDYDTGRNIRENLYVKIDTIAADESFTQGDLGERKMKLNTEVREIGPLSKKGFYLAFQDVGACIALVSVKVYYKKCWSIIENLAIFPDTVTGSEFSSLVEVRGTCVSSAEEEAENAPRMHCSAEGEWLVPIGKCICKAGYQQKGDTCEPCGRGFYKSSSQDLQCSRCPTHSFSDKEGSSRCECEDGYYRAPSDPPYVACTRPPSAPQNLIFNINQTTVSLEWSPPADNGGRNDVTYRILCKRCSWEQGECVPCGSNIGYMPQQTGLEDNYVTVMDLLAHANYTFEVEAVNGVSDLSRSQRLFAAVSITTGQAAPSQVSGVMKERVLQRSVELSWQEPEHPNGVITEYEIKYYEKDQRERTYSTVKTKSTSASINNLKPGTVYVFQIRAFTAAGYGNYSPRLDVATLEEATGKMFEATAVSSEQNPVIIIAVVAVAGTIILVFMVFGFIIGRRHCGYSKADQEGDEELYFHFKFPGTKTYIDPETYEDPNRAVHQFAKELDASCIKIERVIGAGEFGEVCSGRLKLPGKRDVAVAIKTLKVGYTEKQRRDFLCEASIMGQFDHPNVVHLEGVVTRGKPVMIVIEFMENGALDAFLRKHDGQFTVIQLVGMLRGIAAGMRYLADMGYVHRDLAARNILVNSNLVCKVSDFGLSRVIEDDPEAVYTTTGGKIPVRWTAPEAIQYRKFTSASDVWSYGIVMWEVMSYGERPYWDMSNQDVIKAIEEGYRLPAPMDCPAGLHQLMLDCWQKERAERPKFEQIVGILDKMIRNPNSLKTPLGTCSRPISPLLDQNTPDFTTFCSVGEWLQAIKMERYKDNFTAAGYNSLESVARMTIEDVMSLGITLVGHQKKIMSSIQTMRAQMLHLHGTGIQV
Ephrin type-A receptor 5 (Homo sapiens), sequence (P54756 whole entry): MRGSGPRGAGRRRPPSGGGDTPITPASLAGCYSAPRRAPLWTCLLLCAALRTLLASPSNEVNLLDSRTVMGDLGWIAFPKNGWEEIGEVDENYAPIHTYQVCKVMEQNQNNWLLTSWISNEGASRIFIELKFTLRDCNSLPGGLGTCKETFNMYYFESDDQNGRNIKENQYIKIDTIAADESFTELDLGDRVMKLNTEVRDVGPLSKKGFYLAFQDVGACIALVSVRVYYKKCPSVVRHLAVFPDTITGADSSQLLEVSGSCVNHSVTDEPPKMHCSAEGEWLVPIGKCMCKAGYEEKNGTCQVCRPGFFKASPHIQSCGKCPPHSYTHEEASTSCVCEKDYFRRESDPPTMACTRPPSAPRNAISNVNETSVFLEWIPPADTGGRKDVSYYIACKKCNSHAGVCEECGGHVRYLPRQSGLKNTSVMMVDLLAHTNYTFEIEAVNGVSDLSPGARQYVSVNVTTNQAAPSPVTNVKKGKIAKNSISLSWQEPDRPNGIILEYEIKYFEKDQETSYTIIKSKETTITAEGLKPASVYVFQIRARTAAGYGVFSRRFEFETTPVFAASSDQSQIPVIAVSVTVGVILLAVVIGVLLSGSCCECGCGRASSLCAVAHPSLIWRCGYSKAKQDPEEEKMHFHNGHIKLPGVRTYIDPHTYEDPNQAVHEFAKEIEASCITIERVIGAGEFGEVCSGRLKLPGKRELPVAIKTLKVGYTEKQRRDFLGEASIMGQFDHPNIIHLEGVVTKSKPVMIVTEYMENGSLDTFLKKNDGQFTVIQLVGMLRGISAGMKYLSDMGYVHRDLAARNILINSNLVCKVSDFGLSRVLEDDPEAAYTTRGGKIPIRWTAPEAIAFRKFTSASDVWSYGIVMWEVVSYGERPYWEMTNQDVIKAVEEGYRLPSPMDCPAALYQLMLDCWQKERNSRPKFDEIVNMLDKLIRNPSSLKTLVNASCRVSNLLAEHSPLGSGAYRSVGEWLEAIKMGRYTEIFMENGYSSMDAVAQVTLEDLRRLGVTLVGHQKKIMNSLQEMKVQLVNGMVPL
Ephrin type-A receptor 4 (Homo sapiens), sequence (P54764 whole entry): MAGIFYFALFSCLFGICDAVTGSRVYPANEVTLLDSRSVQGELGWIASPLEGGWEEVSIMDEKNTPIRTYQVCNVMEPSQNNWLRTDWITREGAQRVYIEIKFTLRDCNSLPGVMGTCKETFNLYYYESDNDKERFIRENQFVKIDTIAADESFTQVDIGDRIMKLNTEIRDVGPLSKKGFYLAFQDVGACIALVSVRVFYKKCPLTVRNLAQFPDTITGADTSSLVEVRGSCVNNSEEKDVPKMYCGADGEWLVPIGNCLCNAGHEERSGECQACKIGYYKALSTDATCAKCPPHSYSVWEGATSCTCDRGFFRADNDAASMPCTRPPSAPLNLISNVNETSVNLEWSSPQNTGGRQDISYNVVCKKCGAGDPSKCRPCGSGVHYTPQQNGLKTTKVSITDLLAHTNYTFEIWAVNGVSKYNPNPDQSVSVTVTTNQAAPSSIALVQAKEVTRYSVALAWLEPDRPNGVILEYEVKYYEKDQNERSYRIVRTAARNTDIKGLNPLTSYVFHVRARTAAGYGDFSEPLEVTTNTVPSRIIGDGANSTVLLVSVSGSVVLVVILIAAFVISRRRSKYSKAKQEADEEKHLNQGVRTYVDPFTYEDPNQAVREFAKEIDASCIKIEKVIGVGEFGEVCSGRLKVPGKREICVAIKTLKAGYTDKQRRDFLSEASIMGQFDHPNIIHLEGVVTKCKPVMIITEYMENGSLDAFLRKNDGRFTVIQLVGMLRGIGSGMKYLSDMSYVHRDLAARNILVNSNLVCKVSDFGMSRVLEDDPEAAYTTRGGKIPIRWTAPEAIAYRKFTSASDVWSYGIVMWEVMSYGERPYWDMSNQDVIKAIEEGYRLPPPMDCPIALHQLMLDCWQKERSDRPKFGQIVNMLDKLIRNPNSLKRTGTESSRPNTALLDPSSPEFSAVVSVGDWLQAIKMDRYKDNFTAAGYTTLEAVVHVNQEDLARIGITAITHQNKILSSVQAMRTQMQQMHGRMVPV

Take `O=C(Nc1cccc(Nc2nccc(Nc3cccc(C(F)(F)F)c3)n2)c1)C1CC1`: the residual activity in test [1] was found to be 47%; in test [2], 102%; in [3], 92%; in [4], 99%; in test [5] it was 80%; in test [6], 81%. Further, the residual activity amounted to 43% in test [7], 97% in test [8], 67% in test [9] and 62% in [10].
